Source: PubChem BioAssay
Compounds with a hit are over-represented: about 7.5% of the library has one in this group of screens.
FLuc modulator: firefly luciferase modulation, counter-screen for miR-21 project | P08659 | purified FLuc, Km substrates, luminescence inhibition | Potency, µM (titrated, usually from 57.5 µM), most hits filed as inhibitors | actives 6.9% (n = 360,000); note: nearly all actives have a fitted effect of over 55% in size
Target sequence (P08659 whole entry, looked up): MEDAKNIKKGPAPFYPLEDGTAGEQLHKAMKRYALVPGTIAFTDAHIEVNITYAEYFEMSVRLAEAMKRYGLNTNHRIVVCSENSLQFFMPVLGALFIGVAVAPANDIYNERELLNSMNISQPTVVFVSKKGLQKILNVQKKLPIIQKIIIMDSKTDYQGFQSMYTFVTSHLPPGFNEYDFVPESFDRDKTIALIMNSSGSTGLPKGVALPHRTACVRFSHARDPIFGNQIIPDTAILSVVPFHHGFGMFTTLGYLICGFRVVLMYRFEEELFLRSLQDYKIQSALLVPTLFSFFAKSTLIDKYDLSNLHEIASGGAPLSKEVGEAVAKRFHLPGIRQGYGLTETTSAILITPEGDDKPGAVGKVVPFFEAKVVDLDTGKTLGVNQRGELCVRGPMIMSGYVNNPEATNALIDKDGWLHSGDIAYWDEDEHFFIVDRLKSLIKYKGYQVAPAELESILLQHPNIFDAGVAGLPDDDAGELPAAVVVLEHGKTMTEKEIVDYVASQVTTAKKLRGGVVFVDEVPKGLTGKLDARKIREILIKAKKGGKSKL
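Biochemical qHTS of compounds, final roughly 60 µM downward over six points, against 10 nM purified firefly luciferase using Km concentrations of substrates (10 uM D-luciferin, 10 uM ATP) in Tris acetate pH 7.5 buffer; luminescence output.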
SMN2 splice up: increases expression of the SMN2 splice variant; HEK293 SMN2-luciferase splicing reporter, luminescence, 30-36 h; Potency, µM (titrated, usually from 46.1 µM), most hits filed as activators; actives 2.8% (n = 210,000); note: nearly all actives have a fitted effect of over 55% in size
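qHTS luciferase splicing reporter: luminescence rises when SMN2 exon 7 is included in transfected HEK293 cells. Compound exposure lasted 30-36 h at 37C, with 4.5 mM final sodium butyrate as control, followed by a ONE-Glo read.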
Rab9 prom act: activates the Rab9 promoter; Huh7 Rab9 promoter-luciferase reporter, luminescence, 24 h; AID 485297; Potency, µM (doses to about 9.22 µM), actives largely listed as activators; actives 2.8% (n = 320,000); note: nearly all actives have a fitted effect of over 60% in size
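Huh7 reporter line, Rab9 promoter upstream of luciferase. Compound exposure 24 h at 37 °C in reduced-serum medium with 10% FBS. Read-out: luminescence.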
ELG1 genotoxic: induces genotoxicity in HEK293T cells with luciferase-tagged ELG1; HEK293T ELG1-luciferase reporter, luminescence, 16 h; actives 1.3% (n = 330,000); AID 504466; Potency, µM (highest dose often 46 µM), actives largely listed as activators; note: nearly all actives have a fitted effect of over 60% in size
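Quantitative HTS format in 1536-well plates. HEK293T ELG1-luciferase reporter cells receive test compound and are incubated 16 hr at 37 °C, 5% CO2; ONE-Glo added, 30 min room temperature, then luminescence read.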
NPC1 promoter act: NPC1 promoter activation; Huh7 NPC1 promoter luciferase reporter, 24 h; Potency, µM (titrated, usually from 9.22 µM), hits mostly activators; actives 2.4% (n = 320,000); note: nearly all actives have a fitted effect of over 60% in size
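Luminescence from an NPC1 promoter-driven luciferase reporter in stably transfected Huh7 cells was measured after 24 h compound treatment at 37 °C, followed by 10 min ambient incubation with luciferase detection reagent.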
Numbers stand for hits; - = inactive; ? = inconclusive; . = not tested or not shown; ! = not confirmed by another sample; [ ] = another dose, or the depositor's remark. Calls come from the whole dose curve; as a rule, active = well fitted curve in the direction sought with a large enough effect; inconclusive = small, poorly fitted or top-dose-only effect, or another doubt; inactive = no such curve, though single readings can be large; an effect the other way counts as inactive or inconclusive.

SMILES	FLuc modulator	SMN2 splice up	Rab9 prom act	ELG1 genotoxic	NPC1 promoter act
Cc1c(NC(=O)c2ccc3c(c2)C(=O)N(CC2CCCO2)C3=O)cccc1C(=O)O (stereo unspecified)	15µM	-	-	-	-
O=C1/C(=C/c2cccc([N+](=O)[O-])c2)CSc2ccc(Cl)cc21	-	.	-	-	-
CC(=O)N1CCCc2cc(S(=O)(=O)N3CCCC(C)C3)ccc21 (stereo unspecified)	-	.	-	-	-
NS(=O)(=O)c1cc2c(cc1C(F)(F)F)N[C@H](Cc1ccccc1)NS2(=O)=O	.	-	.	.	.
CN(C1CCCCC1)S(=O)(=O)c1ccc(C(=O)N2CCN(c3nc4ccccc4s3)CC2)cc1	-	-	-	-	-
C/C=C/C(=O)C[C@H]1CC[C@@H](C)[C@@H](CCO)O1	.	-	.	.	.
Cc1ccc(C)c(C(=O)Nc2nc3ccccc3[nH]2)c1	-	.	-	-	-
Cc1ccc(-n2[nH]c(C)c(/C=N/Nc3ccc([N+](=O)[O-])cc3[N+](=O)[O-])c2=O)cc1C	13µM	-	-	-	-
CCn1cc(C(=O)OCC(=O)c2cc(C)n(-c3ccc(OC(F)F)cc3)c2C)c(=O)c2ccc(C)nc21	-	-	-	-	-
CCCOc1ccc(-c2nnc(-c3ccco3)o2)cc1	0.76µM	?	0.45µM	?	0.5µM
COc1ccc(C)cc1N(C(=O)c1ccco1)C(C(=O)NC1CCCC1)c1ccc(N2CCOCC2)cc1 (stereo unspecified)	-	.	-	-	-
CC(C)(C)NC(=O)c1ccc2nccnc2c1	-	-	-	-	-
O=C(NCCCN1CCOCC1)c1sc2cc(F)ccc2c1Cl	?	-	?	-	-
CN(C)c1ccc(NC(=S)NC23CC4CC(CC(C4)C2)C3)cc1	12µM	.	?	?	-
Nc1cc([N+](=O)[O-])cc2oc(-c3ccccc3)cc12	19µM	.	?	?	?
C#Cc1cccc(NC(=O)c2ccc(Cl)cc2Cl)c1	2.69µM	.	1.12µM	16.4µM	1.78µM
CCCOC(=O)CSc1nnc2ccc3ccccc3n12	9.5µM	.	.	.	.
COC(=O)Cc1c(C)nc2nc(-c3ccccc3)[nH]n2c1=O	17µM	-	-	-	-
O=C(N/N=C/c1ccccn1)c1sc2ccccc2c1Cl	9.53µM	.	-	?	-
Cc1ccc2nc(C)cc(C(=O)N3CCCC(CO)(Cc4ccccc4C)C3)c2c1 (stereo unspecified)	-	.	-	-	-
C/C(=N\NC(=O)COc1ccc(C(C)(C)C)cc1)c1cc2ccccc2o1	0.301µM	17.8µM	3.55µM	-	2.82µM
Cc1sc(N/N=C/c2cccnc2)nc1-c1ccccc1	17µM	?	-	-	-
CCOC(=O)N1CCN(C(=O)CN(C)S(=O)(=O)c2ccc(OCC)cc2)CC1	-	.	-	-	-
CCOC(=O)/C(=N\Nc1ncnc2ccccc12)c1ccc(C)cc1	12µM	.	?	?	?
COc1ccc(C(=O)NNC(=O)C23CC4CC(CC(C4)C2)C3)cc1OC	-	.	-	-	-
SMILES	FLuc modulator	SMN2 splice up	Rab9 prom act	ELG1 genotoxic	NPC1 promoter act
NC(N)=NC[C@H](N)C(=O)O	.	-[9.22 µM]	.	.	.
CCN(CC(=O)Nc1c(F)cccc1F)C(=O)Cn1[nH]c(=O)c2ccccc2c1=O	.	.	-	-	-
c1ccc2[nH]c(CSc3nccs3)nc2c1	?	?	-	-	-
CC(C)(C)N1C(=O)c2ccc(C(=O)Nc3nccs3)cc2C1=O	3.38µM	-	2.82µM	?	3.55µM
O=C(CSc1nnc(NC(=O)c2ccco2)s1)NCc1ccc2c(c1)OCO2	?	-	-	-	-
COc1ccc2oc(C(=O)c3ccccc3)c(N)c2c1	3µM	11µM	2µM	?	2µM
CC(=O)c1c(C)[nH]c(C2=NNC(=NCc3ccccc3)SC2)c1C	-	-	-	?	-
O=C(O)COc1cccc(NC(=O)c2ccccc2)c1	?	-	-	-	-
O=C(N/N=C/C(Cl)=C\c1ccccc1)c1ccco1	4.78µM	.	2.51µM	?	2.51µM
CCCN1C(=O)c2cccc3c(N4CCCCC4)ccc(c23)C1=O	10.7µM	-[1.84 µM]	?	?	-
COc1ccc(NC(=O)c2cc(C)no2)cc1	?	.	-[1.84 µM]	-	-
CCOCCCNC(=O)c1cc2c(=O)[nH]c3ccccc3c2n1C	-	-	.	.	.
CCOC(=O)c1c(C)[nH]c(N=Nc2ccc(C)cc2C)c1C	15µM	-	0.25µM	?	?
Cc1ccc(-n2c(C)cc(C(=O)COC(=O)C3=NNC(=O)CC3)c2C)cc1	17µM	-	-	-	-
COc1ccc(NC(=O)COC(=O)c2cc(SC)ccc2Cl)c(OC)c1	-	-	-	-	-
C=CCNC(=S)Nc1sc2c(c1C#N)CCCC2	21.3µM	-	-	-	-
N#Cc1nc(-c2ccccc2)oc1NCC1CCCO1 (stereo unspecified)	-	-	-	-	-
CN1CCN(C(=O)c2cc(COc3c(F)cccc3F)on2)CC1c1ccccc1 (stereo unspecified)	?	.	-	-	-
Cc1c(NC(=O)COC(=O)CCC(=O)c2ccc(Cl)cc2)c(=O)n(-c2ccccc2)n1C	-	-	-	-	-
COc1ccc(/C=C/C(=O)NC(=S)Nc2ccc(S(=O)(=O)Nc3cc(C)on3)cc2)cc1	15µM	.	-	-	-
CCCC(=O)Nc1ncnc2c1ncn2[C@@H]1O[C@H]2COP(=O)(O)O[C@@H]2[C@@H]1OC(=O)CCC	.	-	.	.	.
CC(C)=CCNc1ncnc2c1c(C#N)cn2[C@H]1O[C@@H](CO)[C@@H](O)[C@@H]1O	.	-[9.22 µM]	.	.	.
C/C(=N\NC(=O)c1cc(C)[nH]n1)c1cccs1	12µM	11µM	0.32µM	?	1.1µM
CC(O)c1cccc(N=Cc2ccc3ccccc3c2O)c1 (stereo unspecified)	26.9µM	.	-	-	-
Cc1ccccc1C(=O)Nc1ccccc1	?	.	-	?	-
SMILES	FLuc modulator	SMN2 splice up	Rab9 prom act	ELG1 genotoxic	NPC1 promoter act
COc1ccc2nc(N=Nc3ccc(N(C)C)cc3)sc2c1	0.0675µM	-	0.708µM	?	0.316µM
Cc1csc(NC(=O)c2cc3c(s2)CCCC3)n1	0.27µM	.	?	?	0.56µM
Cc1ccc(-n2nnc(-c3cccnc3Cl)n2)cc1	0.76µM	.	0.79µM	5.8µM	0.79µM
C/C(=N\NC(=O)c1ccc(NS(=O)(=O)c2cccs2)cc1)c1ccc(O)cc1O	?	.	-	-	-
Cc1ccc(OCC(=O)Nc2nnc(S(=O)(=O)N3CCCCCC3)s2)cc1	9.5µM!	.	-	-	-
O/N=C/c1ccc(OCC(O)COc2ccc(/C=N/O)cc2)cc1	15µM	-	-	-	-
CCC(=O)Nc1cccc(NC(=S)NC(=O)c2ccc(Cl)cc2)c1	-	?	3.5µM	-	?
COc1cc(/C=C/C(=O)c2ccc3c(c2)OCCO3)cc(OC)c1OC	?	.	-	-	-
COc1cc2cc(C(=O)Nc3ccc4c(c3)OCCO4)[nH]c2cc1OC	12µM	.	-	?	-
O=C(CNc1ccccc1F)N/N=C/C1CC=CCC1 (stereo unspecified)	-	-	-	-	-
